Experimental findings from PubChem BioAssay (NCI) are described below.

This is part of a sample that, as a whole, favours compounds with a hit. Of some 83,000 tested, about 20% had one in any assay.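 96-well plates, one dose, 48 hours. Percent growth reported; active if below 10.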 Values without a mark were called inactive. Calls of active or inactive are those of the source.

Common to all, as to test: NCI-60 one-dose screen, 48 h (100 = growth as untreated, 0 = no growth, -100 = all killed)
Common to all, as to settings: 10 µM unless noted

Assay [1] has as its system NCI-H23 lung.
For assay [2], the system named is NCI-H226 lung.
Assay [3] has as its system NCI-H322M lung.
Assay [4] deals with HOP-62 NSCLC.
Assay [5] relates to NCI-H460 lung.
In assay [6] the test system is HOP-92 NSCLC.
In assay [7] the test system is NCI-H522 lung.
Assay [8] relates to A549/ATCC NSCLC.
Assay [9] concerns 786-0 renal.
For assay [10], the system named is COLO 205 colon.

Consider `O=C(Nc1ccc(Oc2cccc(Cl)c2)c(Cl)c1)c1cccnc1`, for which the growth in assay [1] is 47.9%; in assay [2] it was 54.3%; in [3], 47.1%; in assay [4], 38%; in [5] it was 22.2%; in assay [6], 61.3%. Further, the growth in assay [7] was 27.3%; in [8], 36.8%; in assay [9], 39.2%; in assay [10] it was 15.4%.
In the case of `NNc1nc(-c2cccnc2)nc2c1sc(=S)n2-c1ccccc1`, the growth in assay [1] is 102%; in assay [2], 105%; in assay [3] it was 101%; in [4] it was 69.1%; in assay [5] it was 107%; in assay [6], 84.9%. The growth in [7] was 58.7%; in assay [8] it was 87.7%; in [9], 89.7%; in assay [10] it was 98.4%.
As to `CN1CCc2nc3sc(C(N)=O)c(N)c3c(-c3cccs3)c2C1`, the growth is 36.2% in assay [1]; 16.3% in assay [2]; 40.7% in assay [3]; 23.3% in assay [4]; 30.4% in assay [5]; -7.38% (active) in [6]. The growth in [7] was 38.9%; in assay [8] it was 24.1%; in assay [9], 9.22% (active); in assay [10], 7.02% (active).
As to `O=C(O)CCCN1C(=O)/C(=C/c2cn(-c3ccccc3)nc2-c2ccc([N+](=O)[O-])cc2)SC1=S`, the growth was 74.6% in assay [1]; 64.8% in [2]; 44.1% in [3]; 49.6% in [4]; 25.7% in assay [5]; 111% in assay [6]. The growth is 83.7% in assay [7], 40.5% in assay [8], 64.5% in [9] and 103% in assay [10].
As to `O=C(O)CCN1C(=O)/C(=C/C(Cl)=C/c2ccccc2)SC1=S`, the growth in [1] was 21.3%; in [2], 23.6%; in assay [3], 61%; in assay [4], 53.9%; in assay [5], 16.6%; in assay [6] it was 53.7%. The growth in [7] was 10.6%; in [8] it was 44.8%; in assay [9], 9.92% (active); in assay [10], 13%.
In the case of `Nc1n[nH]c2ccc([C@H]3[C@@H]4C5CCC(C5)[C@@H]4c4c(ccc5[nH]ncc45)N3S(=O)(=O)C3CC3)cc12` (stereo not given in full), the growth in [1] was 16.3%; in assay [2], -16.9% (active); in [3], 38.6%; in assay [4], 41.1%; in assay [5], 5.9% (active); in assay [6], 67.7%. Besides, the growth was 7.23% (active) in assay [7], 17.1% in [8], 31.3% in assay [9] and -0.398% (active) in assay [10].
For `Cc1[nH]c(C(=O)Nc2ccccc2OC2CCNCC2)c(Cl)c1Cl`, the growth was 42.8% in assay [1]; 98.6% in assay [2]; 31.3% in assay [3]; 11.4% in assay [4]; 5.07% (active) in [5]; -2.05% (active) in [6]. The growth is -24.7% (active) in assay [7], 27.3% in assay [8], -56.6% (active) in assay [9] and -9.94% (active) in [10].
On to `COc1ccc(C2CC(c3ccc(Nc4nc(Nc5ccccc5)nc(Nc5ccccc5)n4)cc3)=NN2C(C)=O)cc1` (stereo not given), for which the growth in assay [1] is 97.4%; in assay [2], 98.1%; in assay [3], 107%; in assay [4], 95.2%; in assay [5] it was 116%; in [6] it was 78%. The growth is 88.7% in [7], 88.1% in assay [8], 88.5% in assay [9] and 111% in assay [10].
As to `O=C(CN1CCCCC1)Nc1nc(-c2cc3ccccc3oc2=O)cs1`, the growth in assay [1] was 109%; in assay [2] it was 88.3%; in assay [3], 93.9%; in assay [4], 96.2%; in assay [5], 103%; in assay [6], 98.7%. The growth in assay [7] is 93.6%; in assay [8], 102%; in assay [9] it was 95.4%; in [10] it was 116%.
On to `COc1cccc(CNc2ccc3ncnc(Nc4ccc(F)c(Cl)c4)c3c2)c1`, for which the growth is 69.6% in assay [1]; 71.4% in [2]; 34.1% in assay [3]; 82.5% in assay [4]; 78% in assay [5]; 76.8% in [6]. The growth is 18.6% in assay [7], 53.1% in [8], 71.2% in assay [9] and 91.3% in assay [10].
`C=C1C(=O)O[C@H]2[C@H]1CC/C(COC(=O)NCc1ccc(Cn3c(=O)sn(CCCCC)c3=O)cc1)=C\CC[C@@]1(C)O[C@@H]21`: the growth is 78.6% in assay [1]; 75.4% in assay [2]; 93.4% in assay [3]; 81.2% in assay [4]; 92.6% in assay [5]; -15.6% (active) in assay [6]. For the same compound, the growth is -68.6% (active) in assay [7], 89.3% in assay [8], 32.1% in assay [9] and -20.8% (active) in [10].
In the case of `O=c1c2cnn(-c3ccccc3)c2n2c(CN3CCOCC3)nnc2n1-c1ccccc1`, the growth in assay [1] was 108%; in [2], 104%; in assay [3], 108%; in assay [4] it was 78.1%; in assay [5] it was 102%; in assay [6] it was 81.3%. Also, the growth in [7] was 41.2%; in assay [8], 76.9%; in assay [9] it was 92.6%; in assay [10], 96.5%.
Take `Cc1cccc(/C=C/c2c(C(=O)/C=C/c3ccccc3)c(C)nc3ccccc23)c1`: the growth in assay [1] is -57.9% (active); in [2], -16.5% (active); in [3] it was 9.28% (active); in assay [4], -48.1% (active); in assay [5] it was -71.8% (active); in assay [6] it was -1.2% (active). The growth in assay [7] is -58.7% (active); in [8], -34.8% (active); in [9] it was -55.5% (active); in assay [10] it was -61.8% (active).
